Source: PubChem
A selection: hits, their analogues and other compounds. The true share with any hit is near 5.4%.
JMJD2C inh: inhibitors of GASC-1 histone demethylase, primary screen, biochemical, fluorescence, DELFIA europium; Lysine-specific demethylase 4C (Homo sapiens), Q9H3R0; GST-JMJD2C(1-420) H3K9me3 demethylation; inhibition, % at 2.35 µM; 330,000 compounds, 0.069% hits; AID 2099, 2009;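 active = more than half of a compound's replicate wells show inhibition beyond 50%, single wells judged on their own value; inconclusive = some, but no more than half, of replicates pass 50% inhibition; inactive = no replicate passes 50% inhibition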;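 also: signal counts dimethyl H3K9 product captured on neutravidin plate; 0% = median of DMSO wells and 100% = 0.3 times that DMSO median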
ALR H2O2 inh: inhibitors of human ALR sulfhydryl oxidase, primary screen, biochemical, H2O2 detection, HRP-luminol luminescence, single point; AID 485317, 2010; 290,000 compounds, 3.8% hits; purified ALR, DTT oxidation; FAD-linked sulfhydryl oxidase ALR (Homo sapiens), P55789; inhibition, % (test concentration not listed);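 active = mean replicate inhibition above about 79%, with every replicate also reaching it, limit read from the data; inconclusive = only one of the two criteria met; inactive = mean below limit and not every replicate reaching it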
Target sequence (P55789 whole entry, looked up): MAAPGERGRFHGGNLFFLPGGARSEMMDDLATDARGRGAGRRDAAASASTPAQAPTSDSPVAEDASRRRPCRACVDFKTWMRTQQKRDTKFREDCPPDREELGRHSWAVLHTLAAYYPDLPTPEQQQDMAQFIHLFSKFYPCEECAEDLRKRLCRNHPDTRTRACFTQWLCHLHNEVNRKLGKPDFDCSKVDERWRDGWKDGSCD
Granule exo inh: LAMP-1 surface exposure blockers, TALL-104 cells – cell-based, flow cytometry, MLPCN library, primary screen. AID 651702, 2012. inhibition, % at 10 µM. 360,000 compounds, 0.66% hits. TALL-104 LAMP-1 surface exposure; cells stimulated with thapsigargin and PMA;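 active = inhibition above about 55%, limit read from the data; inconclusive = no clear call, values can overlap the other calls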
SMARCA2 activ: SMARCA2 (BRM) function activators, primary screen, cell-based, luminescence, high throughput; 370,000 compounds, 1% hits; activation, % at 9.1 µM; MG213 cells, MMTV-luciferase reporter, dexamethasone, overnight; in the data active = activation above about 7.8%;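 also: 0% = vehicle wells and 100% = reference activator wells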
PfM18AAP inh-1: PfM18AAP inhibitors, malaria aminopeptidase, primary screen, biochemical, QFRET, recombinant enzyme. AID 1822, 2009. H-Glu-NHMec fluorogenic cleavage. 290,000 compounds, 1.2% hits. inhibition, % at 7.35 µM;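 active = inhibition above the campaign mean inhibition over all tested compounds plus 3 SD, cut at about 28% in these data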;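 also: 0% = plate median of test compound wells and 100% = 2 mM ZnCl2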
MIN6 prolif: inducers of MIN6 beta-cell proliferation, primary screen, ATP luminescence, uHTS | MIN6 cells proliferation, ATPlite luminescence, 48 h; cells starved in 0.2% serum; 100% = growth in 10% serum | proliferation, % at 10 µM | 330,000 compounds, 0.29% hits | AID 2380, 2010;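 active = compounds whose signal lies at least 3.5 SD above the mean of all wells on their plate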;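 also: 0% = DMSO-treated cells in low-serum medium and 100% = 10% serum control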
PfM18AAP inh-2: PfM18AAP inhibitors, malaria aminopeptidase, confirmation, biochemical, QFRET, recombinant enzyme, triplicate | shares compounds with PfM18AAP inh-1 | H-Glu-NHMec fluorogenic cleavage | inhibition, % at 7.35 µM | 2,400 compounds, 28% hits;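 active = mean inhibition over replicate wells above the hit cutoff set for the earlier primary screen, cut at about 29% in these data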;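 also: 0% = median of test compound wells and 100% = 2 mM ZnCl2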
CTSL1 counter: cathepsin L1 inhibitors, retest, confirmation, counter-screen for PFM18AAP inhibitor project, biochemical, QFRET, triplicate. 2,400 tested, under 10 active. shares compounds with PfM18AAP inh-1. purified cathepsin L1, Z-Leu-Arg-MCA fluorescence. inhibition, % at 5.96 µM;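 active = average inhibition across replicates above the hit cutoff set in the earlier primary screen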;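 also: 0% = median of test compound wells and 100% = Z-Phe-Ala-diazomethylketone 1 µM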
Target sequence (P07711 whole entry, looked up): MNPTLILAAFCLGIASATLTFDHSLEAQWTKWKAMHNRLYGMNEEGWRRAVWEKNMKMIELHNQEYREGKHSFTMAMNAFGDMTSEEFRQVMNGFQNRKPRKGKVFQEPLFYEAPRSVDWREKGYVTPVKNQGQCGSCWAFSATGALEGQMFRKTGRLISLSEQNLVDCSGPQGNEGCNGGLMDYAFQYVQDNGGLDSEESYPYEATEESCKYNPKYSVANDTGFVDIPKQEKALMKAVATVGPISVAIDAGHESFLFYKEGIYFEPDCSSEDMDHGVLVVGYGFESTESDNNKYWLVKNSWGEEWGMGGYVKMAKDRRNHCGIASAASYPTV
* marks the source's active call; other numbers are inactive results; u = inconclusive; x = no result given.

SMILES	JMJD2C inh	ALR H2O2 inh	Granule exo inh	SMARCA2 activ	PfM18AAP inh-1	MIN6 prolif	PfM18AAP inh-2	CTSL1 counter
COC(=O)c1cc(C)oc1C	x	x	x	-2	x	x	x	x
Cc1cc(CN2CCN(c3ncc(Cc4ccccc4)cn3)CC2)cc(C)c1O	x	x	x	-6	x	x	x	x
COC(=O)[C@H](Cc1ccccc1)N[C@H](c1ccc(OC)cc1)[C@@H](O)Cc1ccccc1	x	x	x	1	x	x	x	x
CN(C)C(=S)Nc1nc2ccccc2s1	7	x	-3	5	46*	x	-15	5
CCOC(=O)C1C(=O)C=C(c2cccs2)CC1c1ccccc1 (configuration not stated)	-3	x	1	-3	56*	4	-43	-1
CCc1ccccc1NC(=O)Nn1cnnc1	-3	-3	-3	-2	56*	-4	38*	-6
COc1cccc(/C=N/Nc2c(Cl)cncc2Cl)c1O	7	-13	1	4	-3	-3	x	x
CCCCC(=O)NNC(=S)NC(=O)c1ccc([N+](=O)[O-])cc1	-2	55	1	0	39*	-2	-25	-2
Cc1ccc(-n2c(O)c(/C=N/n3cnnc3)c3ccccc3c2=O)cc1	-6	39	-3	-2	71*	0	64*	-2
Cn1c(-c2cccc3ccccc23)n[nH]c1=S	1	-3	0	-3	37*	0	-12	-7
CCCCN1C(=O)C(CC(=O)NCc2cccc3ccccc23)CC(C(=O)N2CCCCCC2)=C1C (configuration not stated)	x	x	-11	1	x	x	x	x
COc1cc(C=Nn2c(-c3cc(C)[nH]n3)n[nH]c2=S)cc(Br)c1O	x	x	x	-4	x	x	x	x
CC(=O)Oc1ccc(N(C(C)=O)S(=O)(=O)c2ccc(C)cc2C)c2ccccc12	-5	8	11	-4	3	-4	x	x
O=C(CSc1ccc(Cl)cc1)Nn1cnnc1	0	x	2	-2	40*	-6	52*	-5
NC(=O)c1c(NC(=S)Nc2ccc(F)cc2)sc2c1CCCC2	9	90*	1	-3	35*	-4	3	5
O=C(NCCC1CCCC1)c1cccs1	3	-7	-8	1	53*	-5	-39	-10
O=C(Nc1ccc(F)cc1)OCc1cn(Cc2cccc(F)c2)nn1	x	x	x	-1	x	x	x	x
COC(=O)[C@]12C[C@H](CC(=O)N3CCSCC3)C(=O)N(Cc3ccccc3)C1=C[C@H](C1CCCC1)O[C@@H]2C	x	x	x	-4	x	x	x	x
O=C(/C=C/c1cccc(Cl)c1)c1nc2ccccc2[nH]1	-4	x	7	2	32*	-6	14	5
COCC#Cc1ccc(CC[C@H]2O[C@H]3CC[C@@H](CO)O[C@H]3C[C@H]2n2cc(C(C)(C)O)nn2)cc1	x	x	x	-1	x	x	x	x
COc1ccc(C(=O)n2cnc(N)n2)cc1	1	x	-2	-3	34*	0	54*	-1
CCN(C[C@H]1N[C@@](C)(C(=O)OC)[C@H]2C(=O)N(C)C(=O)[C@@H]12)C(=O)c1ccccc1	x	x	-2	-4	x	-2	x	x
O=C(NCC1CC1)c1ccc(-n2ccnc2)c2ccoc12	x	x	-2	-4	x	x	x	x
Cc1cc(O)c2/c(=N\N)c(-c3csc(C)n3)coc2c1	-4	1	3	-2	71*	1	48*	-1
Cc1ccc(NC(=O)NNc2cccc(Cl)n2)cc1	-2	-29	11	5	53*	x	24	-5
SMILES	JMJD2C inh	ALR H2O2 inh	Granule exo inh	SMARCA2 activ	PfM18AAP inh-1	MIN6 prolif	PfM18AAP inh-2	CTSL1 counter
O=S(=O)(c1ccc(NC(=S)N2CCN(c3ccc(O)cc3)CC2)cc1)N1CCOCC1	9	99*	0	0	34*	-4	2	-5
CC(=O)C1=C(C)N(Cc2ccc(Cl)cc2)C(=S)NC1c1cccc(Br)c1 (configuration not stated)	x	x	x	-4	x	x	x	x
CCC(C)(O)c1cnc(CC(C)C)c(=O)n1O (configuration not stated)	x	x	-5	-1	x	x	x	x
C/C(=N\Nc1ccc2nncn2n1)c1ccco1	-3	25	2	3	45*	-2	19	1
CCOC(=O)c1c(C)oc2c1c(CN1CCN(C(=O)OCC)CC1)c(O)c1ccccc12	17	x	6	3	5	0	x	x
Cc1[nH]c2ccccc2c1/C=N/Nc1ccc([N+](=O)[O-])cc1	-1	-32	-2	-2	34*	x	-41	2
O=C(COC(=O)c1c[nH]c2ccccc12)NC1CCCC1	1	-3	11	-1	x	0	x	x
CCC(=O)Nc1ccc(NC(=O)c2cc3ccccc3o2)cc1	6	-1	-3	6	0	0	x	x
CC(=O)Nc1ccc(OCC(O)CN2CCN(c3ccc(Cl)cc3)CC2)cc1 (configuration not stated)	-8	10	-2	4	6	-2	x	x
COc1ccccc1NC(=O)NNC(=O)c1ccc2ccccc2c1O	11	57	-1	1	33*	0	4	0
COCCN=c1scc(-c2ccco2)n1/N=C/c1ccc(O)c(O)c1O	x	99*	2	-1	36*	-4	5	-2
Cn1c(NCCOc2ccccc2Cl)nc2cc(-c3ccc(F)cc3)sc2c1=O	x	x	1	-4	x	x	x	x
CN(CC(=O)Nn1cnnc1)S(=O)(=O)c1cc(Cl)ccc1Cl	-1	-14	-1	-1	44*	2	45*	3
CCN(CC)c1ccc(-n2c(C)cc(C=O)c2C)cc1	8	98*	6	1	33*	-5	-47	0
COc1cc(/C=C(\C#N)C(=O)Nc2cccc(C(=O)O)c2)ccc1OCc1ccc(F)cc1	-15	7	-4	-1	-9	0	x	x
